A short description of the assay: qHTS profiling of the MIPE4 collection as inhibitors of Plasmodium falciparum (HB3) proliferation (AID 743347).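 Note: plate controls were DMSO vehicle wells for no effect and artemisinin wells for full effect.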 Conditions: P. falciparum HB3 in erythrocytes, SYBR Green DNA, 72 h; at 28.5 µM (top of the series). The method in brief:
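Erythrocytes infected with P. falciparum (0.3% parasitemia, 2.5% hematocrit) incubated with compounds 72 h at 37 C, 5% CO2. Lysis with saponin/Triton buffer containing SYBR Green I, overnight at room temperature in the dark; DNA fluorescence (485/535 nm) normalised to 0.29 uM artemisinin and DMSO.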
In turn, `CCc1c(C(=O)C(N)=O)c2c(OCC(=O)O)cccc2n1Cc1ccccc1` registered a growth, % of control of 99.7%.
In the case of `CC(C)[C@]12O[C@@H]1[C@@H]1O[C@]13[C@]1(O[C@H]1C[C@@H]1C4=C(CC[C@@]13C)C(=O)OC4)[C@H]2O` it was 44.2%.
In turn, `C1=C2CCCN[C@H]2[C@@H]2C[C@H]1[C@@H]1CCCCN1C2` came in with a growth, % of control of 94.5%.
In the case of `CCOP(=O)(OCC)C(C)NC(=O)N(CCCl)N=O` (centres undefined) it was 116%; in that of `C=C[C@@H]1CN2CCC1C[C@H]2[C@H](O)c1ccnc2ccccc12` (some centres undefined), 21.5%.
Under `CO[C@H]1CCC(O[C@H]2C[C@H]([C@]3(C)CC[C@]4(C[C@H](O)[C@@H](C)[C@@H]([C@@H](C)C=C(C)C(=O)[C@H](C)C[C@H](C)C(=O)O)O4)O3)O[C@]3(O[C@@H]([C@H]4O[C@@](O)(CO)[C@H](C)C[C@H]4C)C[C@H]3C)[C@H]2C)O[C@H]1C` (some centres undefined) stands 8.74%; under `CCOC(=O)c1c(C(C#N)=CN)c2ccc(Cl)c(Cl)c2n1C`, 89.6%.
The compound `CCOC(=O)Nc1ccc(NCc2ccc(F)cc2)cc1N` gave a growth, % of control of 15.1%.
Compound `CN[C@@H]1Cc2cccc3[nH]c(=O)n(c23)C1` displayed a growth, % of control of 85.5%.
Under `CC=C(C)C(=O)O[C@H]1C(C)=C2[C@@H]3OC(=O)[C@@](C)(O)[C@@]3(O)[C@@H](OC(=O)CCC)C[C@](C)(OC(C)=O)[C@@H]2[C@@H]1OC(=O)CCCCCCC` stands 8.71%; under `CCN1CCN(C(=O)Cc2ccc(Nc3ncc(F)c(Nc4ccc(C(=O)Nc5ccccc5Cl)cc4)n3)cc2)CC1`, 7.73%.
Under `CC(C)N[C@@H]1CCn2c(=O)[nH]c3cccc(c32)[C@@H]1O` stands 101%; under `CCCN1CCO[C@@H]2c3cc(O)ccc3OC[C@@H]21`, 77.3%; under `CC(N[C@H]1C[C@H]1c1ccccc1)c1ccc2c(c1)OCCO2` (some centres undefined), 60.1%.
Under `CC[C@H]1C=CC=CC[C@@H](C)[C@H](O)[C@@](C)(O)C(=O)[C@@H](C)[C@H](O)[C@@H](C)C(=O)[C@@H](C)[C@H](O)[C@@H](C)C=CC(=O)O[C@@H]2[C@@H](C)[C@H](CC1)O[C@]1(CC[C@H](C)[C@H](C[C@@H](C)O)O1)[C@H]2C` stands 8.5%.
Compound `C#CC1(O)CCC2C3CCC4=CC(=O)CCC4(C)C3CCC21C` (centres undefined) came in with a growth, % of control of 89%.
In the case of `CC(C)(C)[C@]1(O)C[C@@H]2OC(=O)C[C@@]23C(=O)O[C@@H]2OC(=O)[C@H](O)C213` (some centres undefined) it was 75.6%; in that of `C[C@](O)(COc1ccc(C#N)cc1)C(=O)Nc1ccc(C#N)c(C(F)(F)F)c1`, 9.27%; in that of `CC(=O)O[C@@]12CO[C@H]1C[C@H](O)[C@@]1(C)C(=O)[C@H](O)C3=C(C)[C@@H](O)C[C@@](O)([C@@H](OC(=O)c4ccccc4)[C@@H]21)C3(C)C`, 34.8%.
Consider `O=C1C=CC[C@@H]2[C@H]3CCCN4CCC[C@@H](CN12)[C@@H]34`, for which the growth, % of control turned out to be 97.5%.
In the case of `COc1cc2cc(c1Cl)N(C)C(=O)C[C@H](OC(=O)C(C)C)[C@]1(C)O[C@H]1[C@H](C)[C@@H]1C[C@@](O)(NC(=O)O1)[C@H](OC)C=CC=C(C)C2` it was 9.61%; in that of `CC(C)(C)c1cc(C=C(C#N)C#N)cc(Br)c1O`, 34.7%; in that of `COc1ccc2c(c1)CN(C)CC2c1ccc(Cl)c(Cl)c1` (centres undefined), 9.4%.
Under `COc1cc([C@@H]2c3cc4c(cc3[C@@H](O)C3COC(=O)C32)OCO4)cc(OC)c1O` (some centres undefined) stands 66.2%.

For the origin of these results see PubChem BioAssay (NCATS).
